CendR NRP1 mod: modulators of CendR peptide binding to NRP-1, primary screen, biochemical, fluorescence polarization, uHTS; Neuropilin-1 (Homo sapiens), O14786; FAM-RPARPAR peptide binding to NRP-1; inhibition, % at 25 µM; 360,000 compounds, 0.85% hits;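 active = inhibition or corrected inhibition above about 18%, plus a signal ratio from 0.5 to 1.5, limit read from the data, passing the limit was not always enough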
PDI inh: inhibitors of human PDI, primary screen, biochemical, turbidity, single point, plate reader; inhibition, % at 10 µM; Protein disulfide-isomerase (Homo sapiens), P07237; 350,000 compounds, 0.052% hits; PDI insulin aggregation turbidity, A650, 90 min;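 active = mean inhibition across replicates of 30% or more, whatever share of single replicates reach that level; inconclusive = mean inhibition below 30% while every single replicate reaches 30%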
Target sequence (P07237 whole entry, looked up): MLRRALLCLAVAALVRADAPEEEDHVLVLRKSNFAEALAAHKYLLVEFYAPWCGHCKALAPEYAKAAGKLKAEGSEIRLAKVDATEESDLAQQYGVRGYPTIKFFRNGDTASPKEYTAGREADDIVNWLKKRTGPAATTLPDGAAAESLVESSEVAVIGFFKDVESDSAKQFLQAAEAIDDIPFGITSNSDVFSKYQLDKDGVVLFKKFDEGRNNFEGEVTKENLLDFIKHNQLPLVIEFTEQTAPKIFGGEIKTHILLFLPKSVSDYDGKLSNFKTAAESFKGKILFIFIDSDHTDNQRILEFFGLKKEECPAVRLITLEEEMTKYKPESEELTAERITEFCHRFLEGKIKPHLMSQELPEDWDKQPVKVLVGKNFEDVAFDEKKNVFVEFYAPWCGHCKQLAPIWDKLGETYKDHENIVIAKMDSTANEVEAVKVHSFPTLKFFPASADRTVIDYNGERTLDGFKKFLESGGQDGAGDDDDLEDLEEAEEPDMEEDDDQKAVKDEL
PglD DTNB: C. jejuni PglD acetyltransferase inhibitors, primary screen, biochemical, DTNB colorimetric, single point | UDP-N-acetylbacillosamine N-acetyltransferase PglD (Campylobacter jejuni) | purified PglD enzyme, DTNB colorimetric CoA detection | inhibition, % at 12.5 µM | 360,000 compounds, 0.098% hits | AID 602405, 2012; in the data active = inhibition above about 16%, passing the limit was not always enough; inconclusive = no clear call, values can overlap the other calls
ERp5 block: inhibitors of ERp5-driven insulin aggregation, primary screen, biochemical, turbidity, absorbance 650 nm, single point; 350,000 compounds, 0.05% hits; inhibition, % at 9.99 µM; 90 min;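 active = mean replicate inhibition above about 25%, with every replicate also reaching it, limit read from the data, passing the limit was not always enough; inconclusive = only one of those two criteria met; inactive = neither criterion met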
ALR H2O2 inh: inhibitors of human ALR sulfhydryl oxidase, primary screen, biochemical, H2O2 detection, HRP-luminol luminescence, single point; FAD-linked sulfhydryl oxidase ALR (Homo sapiens), P55789; inhibition, % (no concentration beside the values); purified ALR, DTT oxidation; 290,000 compounds, 3.8% hits;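 active = mean replicate inhibition above about 79%, with every replicate also reaching it, limit read from the data; inconclusive = only one of the two criteria met; inactive = mean below limit and not every replicate reaching it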
ARNT TACC3 PPI: disruptors of ARNT/TACC3 protein interaction, primary screen, biochemical, AlphaScreen, single concentration | Transforming acidic coiled-coil-containing protein 3 (Homo sapiens), Q9Y6A5 | AlphaScreen His-ARNT PAS-B/GST-TACC3 binding, luminescence; TACC3 fragment carries E629A point mutation | inhibition, % at 9.99 µM | 390,000 compounds, 0.66% hits;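 active = mean inhibition of replicates at least 50% and at least half of replicates each reaching 50%; inconclusive = half or more replicates reach 50% but mean below 50%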;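 note: 0% = complete ARNT plus TACC3 wells and 100% = ARNT alone without TACC3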
* = called active by the depositor; ? = inconclusive; · = no result given. This is one part of a sample in which hits are shown more often than they occur.

SMILES	CendR NRP1 mod	PDI inh	PglD DTNB	ERp5 block	ALR H2O2 inh	ARNT TACC3 PPI
CCOc1ccc(C(=O)NC(C(=O)NCCc2ccc(OC(F)F)cc2)C(C)C)cc1 (centres undefined)	23*	0	7	0	-1	-3
Cc1sc(NC(=O)CCl)c(C(=O)c2ccccc2)c1C	0	72*	-1	·	99*	2
C[C@H]1CN([C@@H](C)CO)C(=O)Cc2cc(NC(=O)C3CC3)ccc2O[C@@H]1CN(C)C(=O)Nc1ccccc1	·	·	6	2	·	-2
COc1ccc(OC)c(/C=N/c2oc(-c3ccco3)c(-c3ccco3)c2C#N)c1	-28	-1	-5	·	98*	-12
S=c1[nH]nc(-c2ccccc2)n1/N=C/C=C/c1ccco1	-8	21	·	4	97*	0
COc1cccc(CNc2nc3ccccc3n2CCN2CCCCC2)c1	-14	2	-1	·	99*	8
O=C(Sc1ccc(Cl)cc1)c1ccccn1	-4	-5	·	5	98*	4
CCN(CC)C(=O)CSc1nc(N)c(C(=O)Nc2ccc(OC)cc2)s1	-8	2	-2	0	·	2
COc1ccccc1NC(=S)NNC(=O)c1ccc(O)cc1	-2	7	0	·	99*	-4
C[C@H](CO)N1C[C@H](C)[C@H](CN(C)S(=O)(=O)c2cccs2)Oc2ccc(NC(=O)C3CC3)cc2CC1=O	·	·	-2	-4	·	·
C[C@H]1CN([C@@H](C)CO)C(=O)c2cccc(NS(=O)(=O)c3cccs3)c2O[C@@H]1CN(C)S(=O)(=O)c1cn(C)cn1	·	·	-1	-1	·	-5
Cc1nc(-c2ccc(NC(=O)CC(C)C)cc2)cs1	-13	-4	·	·	100*	0
CCOC(=O)C1(Cc2ccccc2Cl)CCN(C(=O)CN2CCOC2=O)CC1	23*	-8	·	7	-8	-6
CCOc1c(Br)cc(CNc2ccc(N3CCN(C(C)=O)CC3)cc2)cc1OC	4	-1	-1	-3	98*	6
CCOCCCNC(=O)/C(C#N)=C/c1cc(Br)c(O)c(Br)c1	-3	1	-13	·	·	2
Cc1cccc(NC(=S)NNC(=O)c2ccc(O)cc2O)c1C	3	-2	-11	-5	99*	25
CCN(c1ccc(NC(=O)c2cccc(S(=O)(=O)N3CCN(C)CC3)c2)cc1)C(C)C	15	-5	3	-5	99*	11
C[C@@H]1CN([C@@H](C)CO)C(=O)c2cc(C#Cc3cccnc3)cnc2O[C@H]1CN(C)C(=O)CN(C)C	·	·	0	0	·	5
CC(=O)Nc1ccc(NC(=O)CSc2ncc(C(=O)Nc3ccc(Cl)cc3)c(=O)n2C)cc1	-45	-4	·	·	99*	·
CCOc1ccccc1Nc1nnc(SCC(=O)NC(Cc2c[nH]c3ccccc23)C(=O)O)s1 (centres undefined)	-1	11	·	1	53	0
CC(=O)NC(c1ccc(Cl)cc1)c1ccc2cccnc2c1O (centres undefined)	0	-13	-1	1	·	27
CN(C)CC(CCC(CN(C)C)C(O)(c1ccccc1)c1ccccc1)C(O)(c1ccccc1)c1ccccc1 (centres undefined)	·	·	·	-13	·	·
COc1cccc(NC(=O)C2CC(=O)N=C(N)S2)c1 (centres undefined)	3	-2	0	·	-5	1
O=C(Nc1ccccc1C(=O)N/N=C/c1ccc(O)cc1)c1ccccc1	-4	4	·	1	94*	1
Cc1ccccc1NS(=O)(=O)c1cc2c(cc1C)N(C)CCO2	1	·	-4	-6	98*	-2
SMILES	CendR NRP1 mod	PDI inh	PglD DTNB	ERp5 block	ALR H2O2 inh	ARNT TACC3 PPI
C[C@H](CO)N1C[C@H](C)[C@@H](CN(C)Cc2ccc(C(=O)O)cc2)Oc2ccc(NS(=O)(=O)c3cccs3)cc2CC1=O	·	·	·	43*	·	·
Cc1c(Cc2ccccc2)c(=O)oc2cc(OCC(=O)N3CCC(C(=O)O)CC3)ccc12	-2	·	1	-5	93*	6
Cc1ccc(CN2CCCC(C(=O)N3CCCC3)C2)cc1 (centres undefined)	0	1	4	-1	-7	-4
O=C(Nc1nnc(-c2ccccc2)s1)c1ccc(F)cc1	-4	6	-4	1	-10	-3
O=C(CSC1=NS(=O)(=O)c2cc(F)ccc2N1)Nc1cccc(F)c1	-2	5	-1	4	97*	-2
O=C(C1CCCC1)N1CCCCN2[C@H](CO)[C@@H](c3ccc(-c4cccc(F)c4)cc3)[C@H]2C1	·	·	2	2	·	13
Cc1ccc(NC(=O)CSCCc2ccccn2)nc1	6	1	·	·	97*	4
O=C(C[C@H]1C[C@H]2c3cc(NS(=O)(=O)c4ccccc4)ccc3O[C@H]2[C@H](CO)O1)NC1CCCC1	·	·	4	-5	·	-11
CO[C@H]1CN(C)C(=O)c2ccc(NC(=O)C3CCCCC3)cc2OC[C@@H](C)NC[C@@H]1C	·	·	1	8	·	-2
C=CCOc1ccc(CNC(C)(C)C)cc1OC	24*	2	·	·	-20	1
Cn1c(/N=C/c2c(O)ccc3ccccc23)nc2ccccc21	21	1	-1	·	91*	6
CCCC(=O)N1C[C@H]2[C@@H](c3ccccc31)[C@H](CO)N2C(=O)CC1CC1	·	·	-4	2	·	5
C[C@@H]1CN([C@@H](C)CO)C(=O)Cc2cc(NC(=O)CCN3CCOCC3)ccc2O[C@@H]1CN(C)S(=O)(=O)c1ccc(F)cc1	·	·	8	-2	·	-10
CO[C@H]1CN(C)C(=O)c2ccc(NS(=O)(=O)c3ccccc3C)cc2OC[C@H](C)N(C)C[C@H]1C	·	·	0	6	·	-5
COC(C[C@H](O)C[C@@H](O)[C@H](C)OCc1ccccc1)OC	6	-4	-3	0	·	-7
COC(=O)c1ccc(CSc2nc3ccc(Cl)cc3[nH]2)o1	·	-1	-6	·	97*	-8
NC(=O)SCC(=O)Nc1ccc(Cl)c(Cl)c1	0	7	·	·	98*	5
Cc1cnc(C(=O)Nc2ccc(C(=O)N3CCCCC3)cc2)cn1	-1	-5	0	·	100*	-7
Cc1ccc(S(=O)(=O)N[C@H]2CC[C@@H](CCn3cc(-c4cccc(F)c4)nn3)O[C@@H]2CO)cc1	·	·	6	-3	·	5
CCN(CC)S(=O)(=O)c1ccc(NC(=O)CSc2ncnc3ccccc23)cc1	-6	-10	·	·	98*	0
O=C(CC(F)(F)F)N1C[C@H]2[C@@H](c3ccccc31)[C@@H](CO)N2C(=O)c1ccncc1	·	·	0	0	·	-13
CC(C)CC#Cc1ccc2c(c1)O[C@@H](CN(C)S(=O)(=O)c1cccc(F)c1)[C@H](C)CN([C@H](C)CO)S2(=O)=O	·	·	0	4	·	9

Compound activity deposited in PubChem BioAssay by several laboratories.
